“And” between values parts separate entries of the source, which are not always exact repeats. Equal values may be shown once. Records with an inconclusive call do not appear. The source made the active and inactive calls. The call rests on the fitted dose curve.

This assay in a line: qHTS Assay for Lipid Storage Modulators (AID 1519). On activity change, negative = inhibition: on the % scale 0 is the no-effect control and ±100 the full control effect. Particulars: Drosophila S3 cells, BODIPY lipid droplet/cell ratio, laser cytometry, cells loaded with oleic acid. The source says: NIH Molecular Libraries Probe Production Centers Network [MLPCN]
NIH Chemical Genomics Center [NCGC]
Assay Submitter (PI): Beller, Mathias; Max-Planck-Institut fur Biophysikalische Chemie
NCGC Assay Overview: Storing lipids as a reservoir for energy or the anabolism of elementary metabolites is a common feature of probably all cells and is conserved from bacteria to humans. The universal cellular lipid storage organelle is the so-called lipid storage droplet (LD). Although ubiquitous, LDs share a simple structure composed of a hydrophobic core that harbors the storage lipids, which is shielded by a droplet-specific phospholipid monolayer to which proteins are attached. The current model of LD biogenesis involves an incorporation of the lipid core into the membrane leaflets of the endoplasmic reticulum (ER) followed by a subsequent budding-like maturation of a LD, which ultimately pinches off. Once released, LD volume can increase by localized lipogenesis or fusion of existing droplets. Storage lipids are re-mobilized enzymatically by lipase activity. Lipase regulation in the adipocyte is heavily studied and involves multiple components including catecholamine signaling, the LD-associated proteins Perilipin and comparative gene identification-58 (CGI-58) and at least two lipases named hormone sensitive lipase (HSL) and adipocyte triglyceride lipase (ATGL). LD regulation outside of the adipocyte is poorly understood and only few components are known. However, there is an urgent need to learn more about ectopic fat depots as mislocalized storage of lipids, for example in the liver or muscle, is an eminent health problem associated with insulin resistance or the metabolic syndrome. We developed a laser-scanning cytometer assay to enable 1,536-well screening and combined the results of the small molecules screen with an RNAi database based on lipid storage.
NCGC Assay Protocol Summary:
We dispensed 4 uL of cells at 1.25 x 10^6 cells/mL into LoBase Aurora COC 1,536-well plates (black walled, clear bottom) with a bottle-valve solenoid-based dispenser (Aurora) to obtain 5,000 cells/well. Triacsin C (Sigma-Aldrich T-4540), an inhibitor of long-chain fatty acyl CoA synthetase that blocks synthesis of triglycerides, was used as a positive control for lipid under-storage. A total of 23 nL of compound solution of different concentrations were transferred to the assay plates using a Kalypsys pin tool equipped with a 1,536-pin array containing 10-nL slotted pins (FP1S10, 0.457-mm diameter, 50.8 mm long; V&P Scientific). One microliter of oleic acid (400 uM) was added, and the plate was lidded with stainless steel rubber gasket lined lids containing pinholes. […] Fluorescence was detected by excitation of the fluorophores with a 488-nm laser on an Acumen Explorer (TTP Lab Tech). The total intensity in channel 1 (500-530 nm) reflected lipid droplet accumulation. […] The ratio of the total intensity in PMT channel 1 over total intensity of channel 3 was also calculated. Percent activity was computed relative to an internal control (100% inhibited lipid droplet deposition due to the presence of 20 uM Triacsin C), which was added to 32 wells/plate.
(In general: Quantitative high-throughput screening tests each substance at several concentrations.)

Setting [1] is: measured here: cell count channel max response.
[2] abbreviates: measured here: lipid channel max response.

On to `NCC1(CC(=O)O)CCCCC1`, for which the activity change, negative = inhibition by setting is: (at 25.7 µM (top of the series)) -2.01% (inactive); (at 57.5 µM (top of the series)) 1.35% (inactive). Moreover, the max response runs as follows: under setting [1], -7.98% and 4.74%; under setting [2], -6.8% and 4.42%.

Consider `O=c1[nH]c2ccccc2n1CCCN1CCC(n2c(=O)[nH]c3cc(Cl)ccc32)CC1`, for which the activity change, negative = inhibition is 0.586% (inactive) (at 25.7 µM (top of the series)); 4.6% (inactive) and -5.66% (inactive) (at 57.5 µM (top of the series)). The max response runs as follows: under setting [1], 2.1% and 12.4% and -15.6%; under setting [2], 4.47% and 17.4% and -21%.

Consider `CC(C)=CC1C(C(=O)OCc2cccc(Oc3ccccc3)c2)C1(C)C` (stereo unspecified), for which, where the note is “at 57.5 µM (top of the series)”, the activity change, negative = inhibition is 8.71% (inactive). Further, the max response came to 10.5% under setting [1] and 23.2% under setting [2].

Regarding `NCC(CC(=O)O)c1ccc(Cl)cc1` (stereo unspecified), the activity change, negative = inhibition (at 57.5 µM (top of the series)) was 7.61% (inactive). For the same compound, the max response under setting [1] came out at 16.5% and the max response under setting [2] is 28.7%.

With `NN=C(N)N`, for the setting “at 57.5 µM (top of the series)”, the activity change, negative = inhibition is 1.91% (inactive) and 1.41% (inactive). For the same compound, the max response is, setting by setting: under setting [1], 12.1% and -0.681%; under setting [2], 15.5% and -2.91%.

For the compound `CC(CCc1ccccc1)NC(C)C(O)c1ccc(O)cc1` (stereo unspecified), the activity change, negative = inhibition (at 57.5 µM (top of the series)) is 1.71% (inactive). For the same compound, the max response runs as follows: under setting [1], -1.34%; under setting [2], 0.25%.

As to `CC[N+]1(C)CCCC(OC(=O)C(O)(c2ccccc2)c2ccccc2)C1` (stereo unspecified), the activity change, negative = inhibition (at 57.5 µM (top of the series)) is 8.59% (inactive). Also, the max response is 5.8% under setting [1] and 23.3% under setting [2].

Regarding `c1ccc2c(c1)OCC(C1=NCCN1)O2` (stereo unspecified), the activity change, negative = inhibition (at 57.5 µM (top of the series)) was 0.671% (inactive). Moreover, the max response was found to be 8.3% under setting [1] and 9.22% under setting [2].

`CC(=O)[C@H]1CC[C@H]2[C@@H]3CC[C@H]4C[C@H](O)CC[C@]4(C)[C@H]3C(=O)C[C@]12C`: the activity change, negative = inhibition (at 57.5 µM (top of the series)) is -2.01% (inactive). For the same compound, the max response under setting [1] worked out at 15.7% and the max response under setting [2] turned out to be 15.5%.

Consider `CN(C)C(=O)C(CCN1CCC(O)(c2ccc(Cl)cc2)CC1)(c1ccccc1)c1ccccc1`, for which the activity change, negative = inhibition (at 57.5 µM (top of the series)) is -2.05% (inactive). For the same compound, the max response by setting is: under setting [1], -1%; under setting [2], -2.23%.

Consider `CCCC(C)(COC(N)=O)COC(=O)NC(C)C` (stereo unspecified), for which the activity change, negative = inhibition (at 57.5 µM (top of the series)) was 3.44% (inactive) and -3.03% (inactive). Besides, the max response by setting is: under setting [1], 20.3% and 29.2%; under setting [2], 29.5% and 22.2%.

`O=C1NCN(c2ccccc2)C12CCN(CC1COc3ccccc3O1)CC2` (stereo unspecified): the activity change, negative = inhibition (at 57.5 µM (top of the series)) is 1.66% (inactive). For the same compound, the max response runs as follows: under setting [1], 10.9%; under setting [2], 12.8%.

Regarding `COc1ccccc1N1CCNCC1`, for the setting “at 57.5 µM (top of the series)”, the activity change, negative = inhibition was 3.26% (inactive) and 0.382% (inactive). In addition, the max response is 10.9% and -13.3% under setting [1]; 15.1% and -12.9% under setting [2].

The values above are taken from PubChem BioAssay (NCATS).
